# Most compounds without a hit are left out; they make up all but 9.4% or so of the library.
# ELG1 repair inh – qHTS screen for small molecules that inhibit ELG1-dependent DNA repair in human embryonic kidney (HEK293T) cells expressing luciferase-tagged ELG1. HEK293T ELG1-luciferase reporter, luminescence, 16 h; DNA damage induced by 5-fluorouridine. Potency, µM (series often up to 46.1 µM), without a hit: at the highest dose activity change, negative = inhibition, actives largely listed as inhibitors. AID 504467, 2011. hit rate 2.3% among 330,000; note: % is set by controls: 0 for no effect and ±100 for the full control effect; nearly all actives have a fitted effect of over 55% in size
#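 In this reporter screen, reduction of luminescence relative to DMSO vehicle indicated activity. Compounds and 5-fluorouridine were added together to 2,000 cells per well, incubated for 16 hr at 37 °C, then developed with ONE-Glo.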
# NPC1 promoter act – qHTS Assay for NPC1 Promoter Activators; Huh7 NPC1 promoter luciferase reporter, 24 h; Potency, µM (titrated, usually from 9.22 µM), without a hit: top-dose activation, usual class: activators; hit rate 2.4% among 320,000; AID 485313, 2010; note: % of control where 0% means no effect; nearly all actives have a fitted effect of over 60% in size
#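 Compounds in DMSO were transferred onto Huh7 NPC1-luciferase reporter cells pre-incubated 2 h; after 24 h at 37 °C, Amplite reagent was dispensed and luminescence recorded 10 min later.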
# SMN2 splice up – qHTS Assay for Enhancers of SMN2 Splice Variant Expression | Potency, µM (titrated, usually from 46.1 µM), inactives show at the top dose activity change, positive = activation, most hits filed as activators | hit rate 2.8% among 210,000 | HEK293 SMN2-luciferase splicing reporter, luminescence, 30-36 h; note: % of control where 0% means no effect; nearly all actives have a fitted effect of over 55% in size
#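 HEK293 cells carry an SMN2 minigene-luciferase reporter in which exon 7 inclusion puts luciferase in frame. Cells were seeded at 2000 cells/well, attached for 10-12 hours, then exposed to compounds for 30-36 hours at 37C before ONE-Glo luminescence.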
# ELG1 genotox – qHTS screen for small molecules that induce genotoxicity in human embryonic kidney (HEK293T) cells expressing luciferase-tagged ELG1; HEK293T ELG1-luciferase reporter, luminescence, 16 h; Potency, µM (top dose mostly 46 µM), inactives show at the top dose activity change, positive = activation, most hits filed as activators; hit rate 1.3% among 330,000; AID 504466, 2011; note: % of control where 0% means no effect; nearly all actives have a fitted effect of over 60% in size
#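 16 hr compound incubation (37 °C, 5% CO2) of HEK293T cells carrying luciferase-tagged ELG1; luciferase then measured by ONE-Glo luminescence after 30 min at RT.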
# FLuc modulator – qHTS profiling assay for firefly luciferase inhibitor/activator using purifed enzyme and Km concentrations of substrates (counterscreen for miR-21 project) | AID 588342, 2011 | purified FLuc, Km substrates, luminescence inhibition | hit rate 6.9% among 360,000 | Luciferin 4-monooxygenase (Photinus pyralis), P08659 | Potency, µM (titrated, usually from 57.5 µM), inactives show top-dose activity change, negative = inhibition, usual class: inhibitors;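 note: plate controls were vehicle for no effect and reference inhibitor for full effect; nearly all actives have a fitted effect of over 55% in size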
# Target sequence (P08659 whole entry, looked up): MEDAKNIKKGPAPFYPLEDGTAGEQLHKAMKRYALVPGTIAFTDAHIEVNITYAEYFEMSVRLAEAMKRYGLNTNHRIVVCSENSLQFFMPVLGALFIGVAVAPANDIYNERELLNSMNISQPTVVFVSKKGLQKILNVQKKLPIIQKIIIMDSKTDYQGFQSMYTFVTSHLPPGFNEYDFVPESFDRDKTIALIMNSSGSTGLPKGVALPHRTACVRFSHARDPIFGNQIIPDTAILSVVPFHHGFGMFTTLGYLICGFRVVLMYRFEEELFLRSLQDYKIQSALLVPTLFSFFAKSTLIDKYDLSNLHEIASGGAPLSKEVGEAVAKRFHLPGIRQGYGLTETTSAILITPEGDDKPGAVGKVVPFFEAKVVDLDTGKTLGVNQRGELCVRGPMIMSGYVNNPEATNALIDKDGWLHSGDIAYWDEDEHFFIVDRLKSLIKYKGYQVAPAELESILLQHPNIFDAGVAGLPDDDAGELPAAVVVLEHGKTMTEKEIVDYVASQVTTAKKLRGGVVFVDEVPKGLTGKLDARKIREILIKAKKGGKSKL
#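 Purified P. pyralis luciferase (10nM final) with 10uM D-luciferin and 10uM ATP (Km levels) in 50mM Tris acetate pH 7.5, 10mM Mg acetate, 0.01% Tween-20, 0.05% BSA; qHTS 6-point titration, ~60 µM downward; luminescence read.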
# Rab9 prom act – qHTS Assay for Rab9 Promoter Activators; hit rate 2.8% among 320,000; Potency, µM (doses to about 9.22 µM), inactives show top-dose activation, negative = inhibition, actives largely listed as activators; AID 485297, 2010; Huh7 Rab9 promoter-luciferase reporter, luminescence, 24 h; note: % of control where 0% means no effect; nearly all actives have a fitted effect of over 60% in size
#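 Using Huh7 cells stably transfected with Rab9 promoter–luciferase, compounds were incubated 24 h at 37 °C, 5% CO2; luciferase luminescence was read 10 min after reagent addition.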
# An asterisk follows results filed as active; ? = inconclusive; . = no result shown; [ ] = another dose, or the depositor's remark. Calls come from the whole dose curve; as a rule, active = well fitted curve in the direction sought with a large enough effect; inconclusive = small, poorly fitted or top-dose-only effect, or another doubt; inactive = no such curve, though single readings can be large; an effect the other way counts as inactive or inconclusive. Potency is the fitted concentration of half-maximal effect.
SMILES,ELG1 repair inh,NPC1 promoter act,SMN2 splice up,ELG1 genotox,FLuc modulator,Rab9 prom act
CCN(CC)c1ccc(/C=N/NC(=O)OC(C)(C)C)cc1,?,?,.,?,11µM*,2.8µM*
O=C(/C=C/c1ccco1)Nc1nc(-c2ccc(F)c(F)c2)cs1,?,4%,.,-10%,?,2%
CCCCc1nnc(NC(=O)CSc2nc(O)c(Cc3ccccc3)c(=O)[nH]2)s1,3%,-2%,-50%,1%,?,-7%
CSc1ccccc1OCc1cc(C(=O)NC2CCc3ccccc32)no1 (stereo not given),18%,1%,.,4%,6%,4%
Cc1ncoc1C(=O)Nc1ccc(Oc2ccccc2)cc1,?,?,-4%,5%,15µM*,?
O=C(O)c1ccc(Nc2nc(-c3cc4ccccc4oc3=O)cs2)cc1O,?,8%,1%,9%,4.8µM*,2%
O=C(O)c1ccccc1N/N=C/c1cc(Br)cc(Br)c1O,?,1.6µM*,.,?,7.6µM*,1.4µM*
Cn1c(=O)c2c(c3ccccc31)OC(=O)CC2c1ccc(C(F)(F)F)cc1 (stereo not given),.,.,-1%,.,?,.
Cc1ccc2oc3c(c(=O)c2c1)C(c1ccc(F)cc1)N(Cc1ccc2c(c1)OCO2)C3=O (stereo not given),.,.,-4%,.,0%,.
O=C1COc2ccc(C(=O)COC(=O)c3ccco3)cc2N1,9%,0%,.,1%,12µM*,-1%
O=[N+]([O-])c1cc2cccnc2c2ncccc12,7.3µM*,1%,.,-5%,0%,-2%
Cc1ccc(-c2nn3c(C)nnc3c3ccccc23)cc1S(=O)(=O)NCc1ccccc1,1%,-4%,-7%,3%,-1%,3%
COc1ccccc1CCNC(=O)C(=O)c1cn(CC(=O)N2CCCC2)c2ccccc12,27%,23%,.,2%,11µM*,26%
Cc1ccc(NC(=O)CSc2nc3ccccc3c3nc(CCn4c(C)nc5ccccc54)nn23)cc1F,.,.,.,.,0%,.
O=C(COc1ccc(F)cc1)Nc1ccc2c(c1)OCCO2,?,2.8µM*,.,?,5.4µM*,4µM*
CCOc1ccc(C(=O)NCCc2csc(-c3cccnc3)n2)cc1,.,.,.,.,21µM*,.
O=C(C1CCCN(S(=O)(=O)c2cccc3nonc23)C1)N1CCN(c2ccccc2Cl)CC1 (stereo not given),23µM*,1%,-11%,-9%,-1%,-10%
O=C(Nc1ccc(Br)cn1)c1ccc(Cl)s1,?,0.89µM*,.,3.3µM*,4.3µM*,1µM*
CCN(CCCNC(=O)c1nn(-c2ccc(OC)c(Cl)c2)c(=O)c2c1c1ccccc1n2C)c1ccccc1,.,.,-9%,.,0%,.
Cc1noc(NC(=O)Nc2ccccc2F)c1C#N,.,.,-13%[9.22 µM],.,.,.
O=C(C1CCN(S(=O)(=O)c2cccnc2)CC1)N1CCN(c2ccccc2Cl)CC1,.,.,-10%,.,-2%,.
Cc1ccsc1CN(C(=O)c1oc2cc(Br)ccc2c1C)C1CCS(=O)(=O)C1 (stereo not given),.,.,24%,.,-9%,.
CCCCn1c(O)c(N=Nc2ccccn2)c2ccccc21,-17%,-2%,-11%,-3%,?,4%
O=C1CC(c2ccccc2)Cc2[nH]c(=O)c(C(=O)Nc3cccc(F)c3)cc21 (stereo not given),.,.,.,.,-1%,.
O=C(Nc1ccc2c(c1)CCCN2C(=O)c1ccccc1)c1ccccc1Br,-8%,-4%,.,-9%,?,-1%
SMILES,ELG1 repair inh,NPC1 promoter act,SMN2 splice up,ELG1 genotox,FLuc modulator,Rab9 prom act
CCOc1ccc(N=C(/C(C(=O)C(=O)N2CCOCC2)=C(\O)c2ccccc2)c2ccccc2)cc1,?,?,13µM*,?,?,?
CCOC(=O)c1ccc(NC(=O)C2CCCN(c3ncnc4onc(C)c34)C2)cc1 (stereo not given),.,.,.,.,0%,.
Cc1ccc(C(=O)Nc2ncc(C)s2)s1,?,0.45µM*,.,?,0.85µM*,?
Cc1cccc2sc(N3CCN(C(=O)C4COc5ccccc5O4)CC3)nc12 (stereo not given),-7%,0%,.,-3%,-1%,-5%
Cc1cc(C(=O)COc2cccc([N+](=O)[O-])c2)c(C)n1C1CC1,?,2.2µM*,.,?,2.4µM*,3.2µM*
COc1ccc(-c2csc(-c3[nH]cnc3N)n2)cc1,25%,-5%,?,?,?,-1%
CCOC(=O)Cc1cc(=O)[nH]c(Nc2nc3ccccc3o2)n1,?,4%,13%,0%,?,10%
Cc1nn2cc(-c3ccc(Cl)cc3)cnc2c1Cl,?,3.5µM*,5.6µM*,?,?,3.2µM*
CSc1ccc(/C=C/C(=O)N2CCCN(C)CC2)cc1,?,9%,-6%,15%,-4%,24%
COc1cccc(NC(=O)c2csc3c2CCCCC3)c1,.,.,13µM*,.,11µM*,.
CCOc1ccc2nc(NC(=O)COC)sc2c1,?,2µM*,11µM*,2µM*,5.4µM*,1.3µM*
CC(=O)n1nc(-c2ccc(Cl)cc2)nc1NCc1ccco1,?,?,.,21µM*,-5%,2.8µM*
CCN(Cc1ccccc1)C(=O)CCS(=O)(=O)c1cc(Br)cc2c1N(C(=O)C1CC1)CC2,.,.,1%,.,-2%,.
COC(=O)c1ccc(-n2c(/C=C\c3cccc(Br)c3)nc3ccccc3c2=O)cc1,.,.,.,.,-1%,.
CC(Oc1ccccc1)C(=O)Nc1ccc(OCc2cc(=O)n3ccsc3n2)cc1 (stereo not given),.,.,-14%,.,2%,.
Nc1ccc(C(=O)N/N=C/c2sc(N3CCOCC3)nc2-c2ccccc2)cc1,?,0%,?,5%,?,-1%
CCOC(=O)CNC(=O)N1CCN(S(=O)(=O)c2ccc3c(ccn3C)c2)CC1,.,.,.,.,0%,.
Cn1c(-c2ccccc2)c(/C=N/NC(=O)c2cccnc2)c2ccccc21,?,21%,?,-14%,5.4µM*,1%
COc1cc(CN(CC2CCCO2)C(=O)c2ccc(F)cc2)cc(OC)c1OC (stereo not given),.,.,3%,.,-3%,.
COc1c(C)oc2cc(O)ccc2c1=O,-7%,1%,15%,-1%,6%,3%
CCOc1ccccc1Nc1nc(-c2sc(C)nc2C)cs1,?,5%,.,9%,?,6%
Cc1ccc(/C=N/n2c(C)nc3ccccc3c2=O)s1,?,?,?,14%,?,3.5µM*
O=C(O)CCCc1ccc2ccccc2c1,.,.,-3%[9.22 µM],.,.,.

# Assay outcomes from PubChem BioAssay.
